# Data published in the supplement of paper PMC11732987, “Enantioselective OTUD7B fragment discovery through chemoproteomics screening and high-throughput optimisation” (Communications Chemistry, 2025).
# Values without a mark were called inactive.
# Experiments:
# Assay in all cases: log2 ratio of Biotin-Ahx-Ub-VS probe labelling (fragment/DMSO); higher = less target engagement (more negative = stronger competition), active = hit call of the paper (q ≤ 0.05, log2 ratio ≤ -1)
# Settings in all cases: compound concentration: 200 uM; treatment time: 3 h
# UniProt O00507 = target: UniProt O00507
# Method in brief: (§1)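 Each value is an average log2 ratio of fragment to vehicle, tested by unpaired t-test. The underlying Spectronaut label-free quantities were global-median-normalised, and only proteins with ≥2 unique peptides were included. Triplicate HEK293T lysate samples (495 µg) were exposed to fragment at 200 µM or vehicle for 3 h, then to Biotin-Ahx-Ub-VS at 0.5 µM final for 1 h, before NeutrAvidin enrichment of labelled DUBs, LysC and trypsin digestion, and diaPASEF LC-MS/MS.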
# UniProt P51784 = target: UniProt P51784
# Method in brief: as §1
# UniProt Q5T2D3 = target: T1, UniProt Q5T2D3
# T1 sequence (whole entry): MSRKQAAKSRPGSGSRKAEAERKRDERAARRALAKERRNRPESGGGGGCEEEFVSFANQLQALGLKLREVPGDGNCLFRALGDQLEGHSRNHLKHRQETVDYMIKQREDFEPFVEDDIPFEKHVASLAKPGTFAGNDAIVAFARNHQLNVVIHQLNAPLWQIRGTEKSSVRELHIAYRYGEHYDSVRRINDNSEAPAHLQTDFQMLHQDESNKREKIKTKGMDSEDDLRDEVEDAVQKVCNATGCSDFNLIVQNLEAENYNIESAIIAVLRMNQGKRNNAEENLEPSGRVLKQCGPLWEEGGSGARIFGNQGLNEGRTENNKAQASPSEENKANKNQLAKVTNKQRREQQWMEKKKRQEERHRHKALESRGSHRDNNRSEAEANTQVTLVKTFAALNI
# Method in brief: as §1
# UniProt Q8TE49 = target: T2, UniProt Q8TE49
# T2 sequence (whole entry): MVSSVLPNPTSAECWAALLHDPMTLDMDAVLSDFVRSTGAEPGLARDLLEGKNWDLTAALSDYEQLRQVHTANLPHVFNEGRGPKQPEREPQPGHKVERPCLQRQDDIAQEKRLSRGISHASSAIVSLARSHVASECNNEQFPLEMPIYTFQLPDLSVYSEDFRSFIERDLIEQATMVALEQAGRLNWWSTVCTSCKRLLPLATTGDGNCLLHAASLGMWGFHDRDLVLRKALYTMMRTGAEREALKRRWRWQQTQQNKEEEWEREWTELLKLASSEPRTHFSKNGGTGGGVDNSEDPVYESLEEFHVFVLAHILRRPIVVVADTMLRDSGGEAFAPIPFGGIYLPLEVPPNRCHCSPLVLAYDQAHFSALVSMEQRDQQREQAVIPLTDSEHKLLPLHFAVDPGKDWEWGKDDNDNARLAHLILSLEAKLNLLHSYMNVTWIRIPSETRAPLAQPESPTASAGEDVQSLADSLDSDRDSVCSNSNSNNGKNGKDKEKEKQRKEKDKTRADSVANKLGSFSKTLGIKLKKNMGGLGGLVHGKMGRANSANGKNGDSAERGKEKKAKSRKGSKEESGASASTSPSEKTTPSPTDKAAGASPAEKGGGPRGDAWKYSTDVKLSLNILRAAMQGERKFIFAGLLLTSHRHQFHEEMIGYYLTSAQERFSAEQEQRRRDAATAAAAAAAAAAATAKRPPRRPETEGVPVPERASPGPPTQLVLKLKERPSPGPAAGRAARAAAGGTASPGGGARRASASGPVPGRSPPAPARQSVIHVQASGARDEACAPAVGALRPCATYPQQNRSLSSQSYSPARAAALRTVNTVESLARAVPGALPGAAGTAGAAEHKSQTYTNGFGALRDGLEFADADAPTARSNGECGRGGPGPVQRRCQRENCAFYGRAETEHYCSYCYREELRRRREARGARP
# Method in brief: as §1
# UniProt Q9P2H5 = target: T3, UniProt Q9P2H5
# T3 sequence (whole entry): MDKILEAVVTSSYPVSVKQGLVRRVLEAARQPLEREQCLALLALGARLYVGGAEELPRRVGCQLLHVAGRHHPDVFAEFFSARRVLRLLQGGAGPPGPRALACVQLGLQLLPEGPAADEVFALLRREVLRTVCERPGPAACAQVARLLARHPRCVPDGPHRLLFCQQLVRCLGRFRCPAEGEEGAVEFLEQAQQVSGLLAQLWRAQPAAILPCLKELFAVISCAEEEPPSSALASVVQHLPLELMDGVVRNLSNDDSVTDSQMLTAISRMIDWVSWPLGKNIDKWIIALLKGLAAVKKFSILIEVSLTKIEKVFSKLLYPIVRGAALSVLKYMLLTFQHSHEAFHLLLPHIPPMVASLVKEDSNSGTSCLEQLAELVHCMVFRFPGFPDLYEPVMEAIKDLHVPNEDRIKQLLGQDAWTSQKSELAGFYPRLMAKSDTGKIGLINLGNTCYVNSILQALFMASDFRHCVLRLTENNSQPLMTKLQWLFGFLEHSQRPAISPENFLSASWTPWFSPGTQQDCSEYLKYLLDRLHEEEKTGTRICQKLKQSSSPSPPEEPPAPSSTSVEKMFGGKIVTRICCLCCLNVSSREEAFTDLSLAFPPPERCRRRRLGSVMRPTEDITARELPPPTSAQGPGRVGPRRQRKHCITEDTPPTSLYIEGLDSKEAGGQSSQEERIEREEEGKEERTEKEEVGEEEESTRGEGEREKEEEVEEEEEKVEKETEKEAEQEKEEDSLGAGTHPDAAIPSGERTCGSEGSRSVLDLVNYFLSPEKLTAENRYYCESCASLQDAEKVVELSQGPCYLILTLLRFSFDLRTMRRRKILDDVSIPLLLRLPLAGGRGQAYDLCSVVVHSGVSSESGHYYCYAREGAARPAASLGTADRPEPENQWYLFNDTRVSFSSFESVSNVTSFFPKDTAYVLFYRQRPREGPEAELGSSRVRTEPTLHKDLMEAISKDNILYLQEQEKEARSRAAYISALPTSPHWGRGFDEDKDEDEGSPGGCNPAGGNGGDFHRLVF
# Method in brief: as §1
# UniProt Q9UGI0 = target: T4, UniProt Q9UGI0
# T4 sequence (whole entry): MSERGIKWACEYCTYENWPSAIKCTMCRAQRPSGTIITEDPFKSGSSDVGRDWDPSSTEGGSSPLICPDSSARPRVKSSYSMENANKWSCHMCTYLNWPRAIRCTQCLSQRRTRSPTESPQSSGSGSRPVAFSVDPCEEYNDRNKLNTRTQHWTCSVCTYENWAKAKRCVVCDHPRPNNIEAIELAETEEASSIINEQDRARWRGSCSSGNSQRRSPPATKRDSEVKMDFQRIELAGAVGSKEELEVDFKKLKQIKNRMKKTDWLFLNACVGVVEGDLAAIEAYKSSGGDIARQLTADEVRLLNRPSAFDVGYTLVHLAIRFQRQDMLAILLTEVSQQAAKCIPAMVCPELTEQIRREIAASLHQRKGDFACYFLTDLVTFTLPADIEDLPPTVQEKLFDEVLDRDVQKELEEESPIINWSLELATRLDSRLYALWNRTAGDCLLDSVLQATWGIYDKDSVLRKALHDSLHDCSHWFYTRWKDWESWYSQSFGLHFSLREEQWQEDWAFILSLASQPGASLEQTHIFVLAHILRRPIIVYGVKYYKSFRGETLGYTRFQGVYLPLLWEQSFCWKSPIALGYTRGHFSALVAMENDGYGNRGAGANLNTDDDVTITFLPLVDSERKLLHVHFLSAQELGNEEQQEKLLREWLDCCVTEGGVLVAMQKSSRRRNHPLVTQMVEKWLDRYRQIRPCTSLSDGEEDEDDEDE
# Method in brief: as §1
# YOD1 = target: T5, YOD1 (UniProt Q5VVQ6)
# T5 sequence (whole entry): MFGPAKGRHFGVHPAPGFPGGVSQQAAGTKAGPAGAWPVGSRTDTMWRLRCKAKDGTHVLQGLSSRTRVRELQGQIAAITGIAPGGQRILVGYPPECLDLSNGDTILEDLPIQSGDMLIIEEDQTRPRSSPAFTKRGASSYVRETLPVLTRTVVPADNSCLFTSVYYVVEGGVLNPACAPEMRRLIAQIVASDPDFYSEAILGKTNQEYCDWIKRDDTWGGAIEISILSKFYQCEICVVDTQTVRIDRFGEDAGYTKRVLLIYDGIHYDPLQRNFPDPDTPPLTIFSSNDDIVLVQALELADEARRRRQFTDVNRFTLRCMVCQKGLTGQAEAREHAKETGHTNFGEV
# Method in brief: as §1
# Sequence of UniProt P51784 (P51784 whole entry): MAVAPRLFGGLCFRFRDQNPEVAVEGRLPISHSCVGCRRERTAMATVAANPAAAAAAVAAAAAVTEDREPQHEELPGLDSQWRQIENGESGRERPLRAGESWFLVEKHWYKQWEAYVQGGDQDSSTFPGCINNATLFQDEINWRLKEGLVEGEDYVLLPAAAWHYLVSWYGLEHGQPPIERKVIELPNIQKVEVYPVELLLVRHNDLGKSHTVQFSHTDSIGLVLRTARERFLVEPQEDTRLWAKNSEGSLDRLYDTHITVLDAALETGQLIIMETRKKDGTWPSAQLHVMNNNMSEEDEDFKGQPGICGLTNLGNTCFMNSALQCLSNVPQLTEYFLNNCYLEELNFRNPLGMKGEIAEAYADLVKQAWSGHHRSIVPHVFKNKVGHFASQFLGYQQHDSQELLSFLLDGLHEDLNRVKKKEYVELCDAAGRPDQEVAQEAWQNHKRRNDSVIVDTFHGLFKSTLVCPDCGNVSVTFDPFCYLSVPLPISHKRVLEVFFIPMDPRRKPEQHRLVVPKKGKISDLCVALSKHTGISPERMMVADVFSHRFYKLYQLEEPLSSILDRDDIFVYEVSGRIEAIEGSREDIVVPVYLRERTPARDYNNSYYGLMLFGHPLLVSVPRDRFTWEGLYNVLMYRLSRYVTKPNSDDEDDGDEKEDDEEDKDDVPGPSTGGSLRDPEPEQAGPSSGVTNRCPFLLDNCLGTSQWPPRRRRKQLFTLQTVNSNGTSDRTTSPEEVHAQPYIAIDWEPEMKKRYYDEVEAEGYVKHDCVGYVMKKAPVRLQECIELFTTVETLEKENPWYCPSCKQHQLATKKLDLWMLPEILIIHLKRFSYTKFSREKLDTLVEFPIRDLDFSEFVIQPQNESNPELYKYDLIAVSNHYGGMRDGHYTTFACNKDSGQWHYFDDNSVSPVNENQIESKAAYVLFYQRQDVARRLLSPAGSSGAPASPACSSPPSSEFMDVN
# Sequence of UniProt O00507 (O00507 whole entry, the tested form may be a part): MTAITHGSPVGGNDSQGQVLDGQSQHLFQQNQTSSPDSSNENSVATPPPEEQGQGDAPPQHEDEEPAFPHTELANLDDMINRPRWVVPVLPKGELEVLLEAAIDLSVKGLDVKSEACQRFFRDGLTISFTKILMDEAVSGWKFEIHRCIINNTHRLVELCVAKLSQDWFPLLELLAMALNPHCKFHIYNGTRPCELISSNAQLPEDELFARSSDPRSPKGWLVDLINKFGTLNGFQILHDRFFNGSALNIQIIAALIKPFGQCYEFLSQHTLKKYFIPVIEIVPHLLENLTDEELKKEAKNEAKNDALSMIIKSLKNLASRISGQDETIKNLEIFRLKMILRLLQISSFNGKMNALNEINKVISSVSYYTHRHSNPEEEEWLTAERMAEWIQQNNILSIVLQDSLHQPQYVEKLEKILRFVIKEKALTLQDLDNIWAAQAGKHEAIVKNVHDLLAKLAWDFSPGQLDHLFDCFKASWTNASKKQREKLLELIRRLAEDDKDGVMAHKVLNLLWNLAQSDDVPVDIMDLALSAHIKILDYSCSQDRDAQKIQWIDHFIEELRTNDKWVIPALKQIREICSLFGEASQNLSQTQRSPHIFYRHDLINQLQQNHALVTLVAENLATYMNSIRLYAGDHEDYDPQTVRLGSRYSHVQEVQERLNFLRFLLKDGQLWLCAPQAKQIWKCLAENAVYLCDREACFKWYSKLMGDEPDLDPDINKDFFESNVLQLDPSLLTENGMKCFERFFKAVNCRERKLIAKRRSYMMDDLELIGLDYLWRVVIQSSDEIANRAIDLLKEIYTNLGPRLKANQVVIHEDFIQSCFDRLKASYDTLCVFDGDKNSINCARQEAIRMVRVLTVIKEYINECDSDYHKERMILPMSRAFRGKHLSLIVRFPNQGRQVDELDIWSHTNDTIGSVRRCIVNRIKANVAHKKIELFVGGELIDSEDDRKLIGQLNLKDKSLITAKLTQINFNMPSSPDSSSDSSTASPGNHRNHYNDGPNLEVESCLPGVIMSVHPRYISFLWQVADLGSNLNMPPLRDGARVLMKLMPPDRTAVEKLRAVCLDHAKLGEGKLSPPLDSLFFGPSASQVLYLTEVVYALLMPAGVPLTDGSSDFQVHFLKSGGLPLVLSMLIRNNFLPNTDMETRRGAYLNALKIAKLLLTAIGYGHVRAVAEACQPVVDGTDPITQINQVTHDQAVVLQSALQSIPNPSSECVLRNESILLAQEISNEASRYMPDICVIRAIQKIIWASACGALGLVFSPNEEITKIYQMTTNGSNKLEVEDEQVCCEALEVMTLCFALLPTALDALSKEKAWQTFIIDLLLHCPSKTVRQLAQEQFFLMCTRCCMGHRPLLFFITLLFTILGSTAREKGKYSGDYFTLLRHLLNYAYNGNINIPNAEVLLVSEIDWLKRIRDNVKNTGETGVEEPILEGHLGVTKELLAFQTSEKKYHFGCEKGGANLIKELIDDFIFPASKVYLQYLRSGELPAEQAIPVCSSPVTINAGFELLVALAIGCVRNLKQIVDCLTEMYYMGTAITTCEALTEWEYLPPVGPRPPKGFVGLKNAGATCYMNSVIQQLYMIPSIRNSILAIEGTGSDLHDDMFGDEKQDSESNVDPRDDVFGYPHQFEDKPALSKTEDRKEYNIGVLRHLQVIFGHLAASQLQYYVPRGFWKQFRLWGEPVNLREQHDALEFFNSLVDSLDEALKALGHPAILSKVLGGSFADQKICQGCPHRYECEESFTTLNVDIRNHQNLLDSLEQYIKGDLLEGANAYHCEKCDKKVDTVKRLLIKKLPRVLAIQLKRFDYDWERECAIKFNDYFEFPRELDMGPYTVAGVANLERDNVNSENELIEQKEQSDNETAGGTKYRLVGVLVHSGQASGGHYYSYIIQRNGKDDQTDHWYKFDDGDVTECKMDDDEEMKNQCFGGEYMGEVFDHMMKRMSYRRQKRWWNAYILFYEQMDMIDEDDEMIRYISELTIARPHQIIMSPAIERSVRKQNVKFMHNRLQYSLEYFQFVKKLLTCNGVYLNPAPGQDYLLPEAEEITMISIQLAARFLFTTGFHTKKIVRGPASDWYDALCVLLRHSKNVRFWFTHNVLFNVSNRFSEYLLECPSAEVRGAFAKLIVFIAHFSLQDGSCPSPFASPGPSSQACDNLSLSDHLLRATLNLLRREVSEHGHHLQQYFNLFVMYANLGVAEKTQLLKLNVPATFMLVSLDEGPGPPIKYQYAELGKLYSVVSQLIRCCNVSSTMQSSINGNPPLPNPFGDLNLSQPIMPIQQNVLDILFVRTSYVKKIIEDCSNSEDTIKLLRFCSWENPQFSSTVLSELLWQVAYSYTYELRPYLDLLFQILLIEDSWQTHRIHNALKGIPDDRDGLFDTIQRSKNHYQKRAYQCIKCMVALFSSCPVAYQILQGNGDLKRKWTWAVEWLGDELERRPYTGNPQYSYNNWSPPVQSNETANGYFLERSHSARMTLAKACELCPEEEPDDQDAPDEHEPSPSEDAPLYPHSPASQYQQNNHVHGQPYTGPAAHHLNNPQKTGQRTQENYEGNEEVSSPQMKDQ
SMILES,log2 ratio of Biotin-Ahx-Ub-VS probe labelling (UniProt O00507),log2 ratio of Biotin-Ahx-Ub-VS probe labelling (UniProt P51784),log2 ratio of Biotin-Ahx-Ub-VS probe labelling (UniProt Q5T2D3),log2 ratio of Biotin-Ahx-Ub-VS probe labelling (UniProt Q8TE49),log2 ratio of Biotin-Ahx-Ub-VS probe labelling (UniProt Q9P2H5),log2 ratio of Biotin-Ahx-Ub-VS probe labelling (UniProt Q9UGI0),log2 ratio of Biotin-Ahx-Ub-VS probe labelling (YOD1)
CC(C)n1nccc1NC(=O)CCl,-0.0553,0.033,-0.201,-1.34 (active),-0.152,-0.9,0.0661
O=C(CCl)NC1CCOc2ccccc21 (stereo not drawn),-0.574,-0.702,-0.795,-1.79 (active),-0.687,-0.865,-0.774
Cc1n[nH]c2c1CN(C(=O)CCl)CC2,-0.966,-0.554,-0.696,-1.43 (active),-0.801,-1.32 (active),-0.674
Cc1ccc(N(CCC#N)C(=O)CCl)cc1C,-0.369,-0.0613,-0.0739,-2.2 (active),-0.14,-1.49 (active),0.0402
COc1ccc(CN(C)C(=O)CCl)cc1,-0.339,0.00264,-0.273,-0.895,0.0343,-0.846,-0.295
CNC(=O)Cn1cc(NC(=O)CCl)cn1,-0.146,-0.115,-0.427,-0.553,-0.256,-1.09 (active),-0.252
Cc1cnc2[nH]cc(CCNC(=O)CCl)c2c1,-0.277,0.0378,-0.197,-0.5,0.0093,-0.444,-0.097
O=C(CCl)N[C@H]1CCS(=O)(=O)c2ccccc21,-0.141,-0.134,-0.0599,-0.609,-0.0511,-0.158,0.0852
Cl.O=C(CCl)NCCN1CCc2ccccc21,-0.631,-0.722,-0.805,-0.934,-0.844,-0.971,-0.814
O=C(CCl)N1CC=C(c2c[nH]c3ccccc23)CC1,-1.28 (active),-0.291,-0.405,-0.72,-0.734,-1.14 (active),-0.219
O=C(CCl)NCCc1ccc2c(c1)OCCO2,-0.489,0.0955,-0.249,-0.327,-0.0308,-0.256,-0.414
O=C(CCl)N1CCOCCC1c1ccccc1 (stereo not drawn),-0.114,0.0584,-0.173,-0.54,-0.305,-0.25,0.199
CC(NC(=O)CCl)c1cnn(C2CC2)c1 (stereo not drawn),-0.607,-0.127,-0.192,-0.779,-0.0606,-0.311,-0.732
O=C(CCl)NCc1ccc(N2CCOCC2)c(F)c1,0.631,0.16,-0.134,-0.275,-0.291,-0.051,0.276
O=C(CCl)N1CCc2sccc2C1,-0.0149,-0.207,-0.075,-1.18 (active),-0.371,-1.9 (active),-0.00804
COCC[C@@H](NC(=O)CCl)c1ccccc1,-0.0256,0.0932,-0.0591,-0.208,-0.159,-0.681,0.231
Cc1nc(CN2CCCN(C(=O)CCl)CC2)no1.Cl,0.543,0.151,-0.111,0.0982,-0.193,0.143,0.273
O=C(CCl)N1CCOC2(CCC2)C1,0.31,0.244,0.00991,-0.696,0.0475,-0.71,0.154
Cc1cc(Cl)ccc1NC(=O)CCl,0.519,-0.115,-0.142,-0.396,-0.193,-0.477,-0.175
